In the library only some 3.4% were active in any assay of this set; here they are far more common.
Luciferase inh: blocks Photinus pyralis firefly luciferase activity | 72,000 compounds, 2.2% hits | purified firefly luciferase, luminescence, 8 min | P08659 | Potency, µM (titrated, usually from 57.1 µM), for the others: at the highest dose activity change, negative = inhibition, hits mostly inhibitors; active = well fitted inhibition curve with a large enough effect; inconclusive = small, poorly fitted or top-dose-only effect; also: % is scaled to controls: 0 for no effect and ±100 for the full control effect; nearly all actives have a fitted effect of over 40% in size
Target sequence (P08659 whole entry, looked up): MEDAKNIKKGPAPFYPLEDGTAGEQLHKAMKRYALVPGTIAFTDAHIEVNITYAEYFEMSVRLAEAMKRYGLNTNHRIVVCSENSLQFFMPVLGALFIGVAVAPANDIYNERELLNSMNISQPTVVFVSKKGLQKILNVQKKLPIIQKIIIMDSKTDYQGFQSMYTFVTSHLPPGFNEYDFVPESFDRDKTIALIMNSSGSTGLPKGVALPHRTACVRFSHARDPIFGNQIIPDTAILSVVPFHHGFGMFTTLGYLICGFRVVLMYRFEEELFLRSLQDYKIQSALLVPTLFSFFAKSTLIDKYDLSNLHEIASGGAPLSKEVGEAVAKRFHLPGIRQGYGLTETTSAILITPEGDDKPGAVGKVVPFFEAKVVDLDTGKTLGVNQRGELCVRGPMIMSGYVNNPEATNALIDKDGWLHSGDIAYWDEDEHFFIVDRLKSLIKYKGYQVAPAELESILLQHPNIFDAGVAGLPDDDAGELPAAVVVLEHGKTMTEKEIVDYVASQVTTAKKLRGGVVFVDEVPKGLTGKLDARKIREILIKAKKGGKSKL
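Here, luciferase activity is measured as luminescence following an 8 min room-temperature reaction at 10 uM ATP, pH 7.2. Every library sample is titrated.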
Bst PK mod: modulators of Bacillus stearothermophilus pyruvate kinase | Potency, µM | purified pyruvate kinase, luminescence ATP production; ribose 5-phosphate activator present at AC10 | 51,000 compounds, 1.2% hits | AID 361; in the data active = potency below about 11 µM; inconclusive = mostly about 12 µM to 25 µM;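 the screen sought inhibitors and activators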;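 also: scaled between full activation by ribose 5 phosphate and full inhibition by luteolin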
GBA mod: alters purified human glucocerebrosidase activity. 48,000 compounds, 1.1% hits. purified enzyme, resorufin glucoside fluorescence (screen aimed at inhibitors), 20 min. P04062. Potency, µM. AID 360; in the data active = potency below about 15 µM; inconclusive = mostly about 16 µM to 33 µM;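 also: the screen sought inhibitors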
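Normal human glucocerebrosidase (0.2 nM final) was assayed with resorufin β-D-glucopyranoside (30 uM final) in 50mM citric acid/KH2PO4, 10mM sodium taurocholate, 0.01% tween-20, pH 5.9. Compounds were titrated; fluorescence (Ex 548, Em 600) read after 20 min at RT.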
An asterisk follows results filed as active; i = inactive; ? = inconclusive; . = no result given; [ ] = dose if it differs, or a comment. Potency is read from the fitted curve at half-maximal effect.

SMILES	Luciferase inh	Bst PK mod	GBA mod
C[C@@H](Cc1ccccc1)Nc1ncnc2c1ncn2[C@@H]1O[C@@H](CO)[C@H](O)[C@@H]1O	-2%	.	.
O=C(NCc1ccccn1)c1cc(-c2ccccc2)on1	-4%	>57	>77
O=C(Nc1sc2c(c1C(=O)O)CCC2)c1cccs1	-3%	>57	>77
c1nc(NCCN2CCOCC2)c2c3c(sc2n1)CCCCC3	1%	.	7.5*
N=C(N)SCC(=O)O	3%[11.4 µM]	.	.
COc1ncc2nc(-c3ccc(Cl)cc3)c(=O)n(C[C@H]3CCCO3)c2n1	1%[11.4 µM]	.	.
O=C(CCN1CCCCC1)N1CCc2c([nH]c3ccccc23)[C@H]1c1cccnc1	3%[11.4 µM]	.	.
N=c1c2c3c(sc2ncn1CCN1CCOCC1)CCCCC3	-4%	>57	?
O=C(COc1ccccc1Cl)Nc1ccc(Cl)cn1	16µM*	.	.
CCOC(=O)c1ccc2nc(NC(NC(C)=O)(C(=O)OC)C(F)(F)F)sc2c1 (stereo not drawn)	-2%[25.5 µM]	>26	.
Cc1cccc(NS(=O)(=O)c2ccccc2)n1	0%	.	.
CCNc1ncc2nc(CCc3ccccc3)c(=O)n(C3CC3)c2n1	-2%[11.4 µM]	.	.
COc1ccc(-n2c(=O)c(CCc3ccccc3)nc3cnc(N4CCN(C)CC4)nc32)cc1	-1%[11.4 µM]	.	.
C[C@@H]1C[C@H]2[C@H]3C[C@@H](F)C4=CC(=O)C=C[C@]4(C)[C@@]3(Cl)[C@@H](O)C[C@@]2(C)[C@@H]1C(=O)COC(=O)C(C)(C)C	2%[25.5 µM]	.	.
COC(=O)[C@](C)(N)Cc1ccc(O)cc1	3%	.	.
O=C(Nc1ccc2nccnc2c1)c1cnccn1	-7%	>57	>77
COCc1nnc(NC(=O)c2cccs2)s1	-3%	>57	?
Cc1cc(C(=O)Nc2cnn(Cc3ccc(Cl)cc3Cl)c2)no1	-2%	9.2*	i
COc1ccc(-c2cc(C(=O)Nc3cnn(Cc4ccccc4C)c3)no2)cc1OC	-2%	>57	>77
O=C(c1cccs1)N1CCC(c2ccccc2)C1 (stereo not drawn)	13µM*	.	>77
CC(=O)OC[C@H]1O[C@@H](O/N=C(\C)CCN2CCCc3nc(C)c(C)cc32)[C@H](OC(C)=O)[C@@H](OC(C)=O)[C@H]1OC(C)=O	1%[11.4 µM]	.	.
Cc1cc2nc(-c3ccc(SCC(=O)N4CCOCC4)nc3)[nH]c2cc1C	2.5µM*	2.1*	>77
CC(C)(CN)SCc1ccccc1	1%[11.4 µM]	.	.
N#CC[N+]1(Cc2ccccn2)CCCC1	0%[11.4 µM]	.	.
COC(=O)c1ccc(C(=O)OC)c(NC(=O)c2cc3ccccc3o2)c1	0%[25.5 µM]	>11	.
SMILES	Luciferase inh	Bst PK mod	GBA mod
CCCCC[C@H](O)c1cccc(OCc2ccc3ccccc3n2)c1	-11%	.	.
O=S1(=O)N=C(N2CCOCC2)c2ccccc21	-1%	>57	>77
CCC(=O)Nc1cccc(NC(=O)COc2ccc(OC)cc2)c1	20µM*	.	>77
Oc1ccc(-c2[nH]ncc2-c2cccc3cccnc23)c(O)c1	-1%	5.9*	>77
CCOC(=O)[C@@H](O)Cc1cnc2ccccc2n1	-1%[11.4 µM]	.	.
COc1ccc(-c2cnn(-c3ccccc3)c2N)cc1OC	-3%	.	.
CN(C)c1ncc2nc(CCc3ccccc3)c(=O)n(C[C@H]3CCCO3)c2n1	1%[11.4 µM]	.	.
Cn1cnc2cc(NC(=O)c3ccco3)ccc21	-26%	.	>77
O=C(NCc1ccc2c(c1)OCO2)c1ccc(NC(=O)C2CCCO2)cc1 (stereo not drawn)	-3%	>57	.
O=c1cc(-c2ccccc2)[nH]c2nc3ccccc3n12	2.5µM*	1*	>77
Fc1cc(Br)ccc1Nc1nc2ccccc2n2nnnc12	0%	.	.
NC(N)=NC(N)=Nc1c(F)c(F)c(F)c(F)c1F	3%[11.4 µM]	.	.
COc1ccc(C(=O)Nc2nc(-c3cccs3)cs2)cc1	16µM*	?	>77
c1ccc(-c2ccc(-c3ccccn3)nn2)nc1	13µM*	i	>77
N#Cc1cc2c(nc1SCc1nc3ccccc3[nH]1)CCC2	4µM*	6*	>77
C/C(CCC(=O)OC[C@@H]1O[C@H](C#Cc2ccccc2)C=C[C@@H]1Oc1ccc(C)cc1)=N/OC[C@@H](O)COCc1ccco1	0%[11.4 µM]	.	.
O=C1c2ccccc2C(Cc2ccncc2)(Cc2ccncc2)c2ccccc21	0%	.	.
CC1CCC(n2c(=S)[nH]c3ccccc3c2=O)CC1 (stereo not drawn)	-5%	.	.
O=C(Nc1ccc(CN2CCOCC2)cc1)c1ccc(-c2ccc(Br)cc2)o1	-2%	7.1*	.
N#CC1=C(N)N(c2ccccc2C#N)C2=C(C(=O)CCC2)C1c1ccsc1 (stereo not drawn)	-1%	>57	>77
Cc1ccc(OCC(=O)Nc2cccc(O)c2)cc1C	16µM*	.	?
O=C(Nc1nncs1)c1ccccc1Br	4%	.	.
Cc1cc2c(c(=O)o1)[C@H](O)[C@H]1O[C@@H]1C2=O	1%[11.4 µM]	.	.
CN(CC(=O)Nc1ccc2c(c1)OCCO2)S(=O)(=O)c1cccc2cccnc12	-17%	.	.
CO[C@H]1COC(=O)C/C=C\[C@@H](C)[C@H](OC)COC(=O)[C@H]2CCCN2C(=O)C/C=C\[C@@H]1C	-2%[11.4 µM]	.	.
SMILES	Luciferase inh	Bst PK mod	GBA mod
O=C1c2oc3ccc(Cl)cc3c(=O)c2C(c2cccnc2)N1Cc1ccco1 (stereo not drawn)	13µM*	.	>77
COc1ccc2[nH]cc(CCNc3nc(-c4ccc(N(C)C)cc4)nc4ccccc34)c2c1	0.63µM*	.	.
Cn1c(/N=C/c2ccc3c(c2)OCO3)nc2ccccc21	2.5µM*	.	.
O=C(c1cc2ccccc2o1)N1CCN(c2ccccc2Cl)CC1	3%	i	>77
COCC(=O)N1CCC2(CC1)CN(c1cccc(-c3ccccc3)c1)C2	-2%[11.4 µM]	.	.
CCc1nnc(NC(=O)c2ccc(COc3ccccc3)o2)s1	2%	>57	i
CCn1c2ccccc2c2nc3ccccc3nc21	-7%	.	.
COC(=O)N1CCC2(CCN(C(=O)NC(C)C)CC2)CC1	2%[11.4 µM]	.	.
Cn1c(-c2ccc(Cl)cc2)cnc1N	7%	.	?
Cc1cc2ncc(-c3ccc(Cl)cc3)c(N)n2n1	13µM*	.	.
COc1cccc(-c2cc(C(=O)Nc3cccc(O)c3)no2)c1	3.2µM*	5.6*	15*
COc1cc(-c2nnc3sc(C4CCCCC4)nn23)cc(OC)c1OC	1%	>11	7*
Cc1occc1C(=O)Nc1cccc2ccccc12	25µM*	i	>77
O=C(c1ccc(F)cc1)N1CCCCC(Sc2nnc3ccccn23)C1=O (stereo not drawn)	2%	>57	>77
CO[C@H]1COC(=O)C/C=C\[C@@H](C)[C@H](OC)COC(=O)CCC[C@@H]1C	1%[11.4 µM]	.	.
Cc1ccc(-n2nc(C)c(C3C(C#N)=C(N)OC4=C3C(=O)CC(C)(C)C4)c2Cl)cc1 (stereo not drawn)	0%	>57	4.8*
CCc1cc2cc(C(=O)N3CCN(Cc4ccccc4)CC3)sc2s1	-22%	.	.
COc1ccc(NC(=O)N2CC3(CCN(S(C)(=O)=O)CC3)C2)cc1	-2%[11.4 µM]	.	.

Source: PubChem (National Center for Advancing Translational Sciences (NCATS))
